# Compound activity (PubChem)
# Hits are enriched below; roughly 1.2% of the tested compounds scored in any of these assays.
# SSB-PriA inh = inhibitors of Klebsiella pneumoniae PriA binding to SSB C-terminal tail, primary screen, biochemical, AlphaScreen. PriA–SSB C-terminal tail interaction (Klebsiella pneumoniae). AlphaScreen SSBct-PriA binding, biotinylated peptide. inhibition, % at 33 µM. hit rate 0.6% among 430,000. AID 1272365, 2023; in the data active = inhibition mostly above about 37%, no sharp cut-off; inactive = mostly below about 20%;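 note: plate controls were negative control peptide for no effect and reference peptide for full effect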
# BJeLR viability = MLPCN primary cell-based screen for lethality selective to Ras in HRASV12 cells. hit rate 0.17% among 300,000. inhibition, % (test concentration not listed). BJeLR (HRASV12) viability, CellTiter-Glo ATP luminescence, 48 h. AID 1554, 2009; in the data active = inhibition above about 50%
# 3CLpro inhibitor = SARS-CoV 3CLpro protease inhibitors, primary screen, biochemical, quenched FRET | hit rate 0.14% among 290,000 | AID 1706, 2009 | inhibition, % at 6 µM | Replicase polyprotein 1ab (Severe acute respiratory syndrome coronavirus), P0C6X7 | recombinant SARS-CoV 3CLpro, quenched FRET peptide cleavage; in the data active = inhibition above about 12%
# PrP 5UTR inh = inhibition of PrP 5' UTR reporter expression. inhibition, % (no concentration beside the values). hit rate 0.35% among 340,000. cell-based PrP 5' UTR mRNA reporter, plate reader; in the data active = inhibition above about 52%; note: 0 = median of the neutral control wells
# PrPC TRFRET = inhibitors of human cell surface prion protein PrPC, primary screen, cell-based, TR-FRET. Major prion protein (Homo sapiens), P04156. TR-FRET read-out. inhibition, % at 13.8 µM. hit rate 0.43% among 370,000. AID 720596, 2013; in the data active = inhibition above about 24%; note: 0% = median of the test wells and 100% = reference compound wells
# PrPC TRFRET cf = confirmation of inhibitors of cell surface human prion protein, confirmation, cell-based, TR-FRET | shares compounds with PrPC TRFRET | cell surface PrPC level | inhibition, % at 13.8 µM | hit rate 65% among 1,500; in the data active = inhibition above about 25%
# LD9 tox = cytotoxicity in LD9 cells, cytotoxicity control for cell surface PrPc inhibitor project, cell-based, luminescence, high throughput; luminescence viability; shares compounds with PrPC TRFRET; inhibition, % at 13.8 µM; hit rate 29% among 1,500; in the data active = inhibition above about 9.5%
# * marks the source's active call; other numbers are inactive results; . = not tested or not shown.
SMILES,SSB-PriA inh,BJeLR viability,3CLpro inhibitor,PrP 5UTR inh,PrPC TRFRET,PrPC TRFRET cf,LD9 tox
CCc1cc2cccc(C)c2nc1SCC(=O)Nc1nonc1C,-1,5,0,-20,31*,35*,-5
CNc1ncc(C(=O)c2ccc(Cl)cc2)s1,-4,6,-1,-53,62*,78*,-9
Cn1cc(S(=O)(=O)N2CCCN(C(=O)c3ccccc3Br)CC2)cn1,-11,.,.,.,.,.,.
Cc1cccc(CC(=O)NCCn2c(C)cc3ccccc32)c1,38,12,-1,-28,27*,8,-4
CC(=O)Nc1ccc(Sc2ccc([N+](=O)[O-])o2)cc1,3,.,.,-13,69*,29*,22*
Cc1ccc(C2CC(c3cccs3)=NN2C(=O)CSc2nnc(-c3ccncc3)o2)cc1 (stereo not given),5,.,.,.,.,.,.
S=c1[nH]nc(-c2cccc(Br)c2)o1,-12,-5,-4,-15,25*,36*,-3
O=C(CN1C(=O)CCC1=O)NCC1CCN(S(=O)(=O)c2cccnc2)CC1,-10,.,.,.,.,.,.
CCO[C@H]1OC(C(=O)NCc2nc3ccccc3[nH]2)=C[C@@H](C2CCCCC2)[C@@H]1CCCO,4,-2,-4,-11,44*,25*,1
CC(Oc1ccccc1F)C(=O)NCCCn1nc(-c2ccco2)ccc1=O (stereo not given),2,.,.,.,.,.,.
Cc1cc(C)c(C)c(C(=O)c2ccccc2C(=O)O)c1C,-11,-2,3,-34,8,.,.
COc1cc(/C=N\NC(=O)CSc2nc3ccccc3s2)ccc1OC(=O)CC1SC(=O)NC1=O (stereo not given),-11,.,.,.,.,.,.
CCOC(=O)c1c(-c2ccccc2)csc1NC(=O)CSc1nncs1,-6,-12,-2,-4,42*,39*,-1
Cc1cc(NCCCn2ccnc2)n2nc(C)c(-c3ccc(Cl)cc3)c2n1,-19,-4,1,.,44*,2,9.7*
COC(=O)c1cc(NC(=O)CN(c2cccc(OC)c2)S(=O)(=O)c2ccccc2)ccc1Cl,-7,4,0,-4,14,.,.
Cc1cccc(NC(=S)NCc2ccc3c(c2)cc(C)n3C)c1C,72*,-5,1,-5,28*,5,1
Nc1ccc2nc(-c3ccc(-c4nc5ccc(N)cc5[nH]4)cc3)[nH]c2c1,-14,4,-17,.,26*,25*,1
CNNC(=S)Nc1cccc(C(F)(F)F)c1,-2,0,0,.,62*,-1,-6
CCCN1CCCc2cc(CCNC(=O)C(=O)Nc3ccc(C(C)C)cc3)ccc21,23,.,.,.,.,.,.
O=C(NC1CCC(Oc2ncc(F)cn2)CC1)c1cc(C2CC2)on1 (stereo not given),-18,.,.,.,.,.,.
COc1cc(NC(=O)C2CCCN(S(=O)(=O)c3ccc4c(c3)CCCN4C(C)=O)C2)cc(OC)c1 (stereo not given),-13,-3,2,1,41*,28*,-1
O=C(CSc1cccc2cccnc12)Nc1ccccc1,44,.,.,.,.,.,.
C=CCCC(=O)NCC#CCN1CCOCC1,-8,.,.,.,.,.,.
CCOc1ccc2[nH]c(C)c(CN3CCOCC3)c(=O)c2c1,-2,-14,-1,-22,32*,3,-3
CCN(CC)S(=O)(=O)c1ccc(C(=O)Nc2ccc(Cl)cc2C(=O)c2ccccc2)cc1,-1,.,.,.,.,.,.
SMILES,SSB-PriA inh,BJeLR viability,3CLpro inhibitor,PrP 5UTR inh,PrPC TRFRET,PrPC TRFRET cf,LD9 tox
COc1ccc(Br)cc1[C@@H](NC(N)=O)C(=O)O,-10,.,.,.,.,.,.
Cc1cc(NC(=O)CSc2nc(C(C)C)nc3ccccc23)no1,-5,-4,3,-19,118*,124*,-14
CCN(CC)CCN(C(=O)c1ccc(S(=O)(=O)N(C)Cc2ccccc2)cc1)c1nc2cc3c(cc2s1)OCCO3,11,.,.,.,.,.,.
COc1ccc(S(=O)(=O)NCC2CCN(c3ccc(C)nn3)CC2)cc1Cl,-2,.,.,.,.,.,.
COc1ccc(N(C)S(=O)(=O)c2cccc(C(=O)NC3CCCCC3C)c2)cc1 (stereo not given),2,-8,1,-1,26*,12,-4
CCc1nc(SCC(=O)Nc2ccc(N(C)C)cc2)c2ccccc2n1,-7,-6,0,-11,61*,81*,-6
Cc1c(Cc2ccccc2)sc(/N=C/c2c(O)ccc3ccccc23)c1C(N)=O,.,5,-1,-20,.,.,.
CCCC(=O)c1ccc(OCc2cn(CC(=O)c3ccc(O)cc3)nn2)cc1,-17,.,.,-14,28*,22,-1
O=[N+]([O-])c1ccccc1/C=C/C=NNc1nc(N2CCCCC2)nc(N2CCCCC2)n1,2,.,.,.,.,.,.
CCC1(c2ccccc2)NC(=O)N(CCS(=O)(=O)Oc2ccc(Cl)cc2Cl)C1=O (stereo not given),6,.,.,.,.,.,.
O=C(O)CSc1ncnc2sc3c(c12)CCC3,-5,-1,-4,2,47*,50*,-5
COc1ccc(S(=O)(=O)Nc2ccc3oc(-c4ccccc4F)cc(=O)c3c2)cc1,6,.,.,.,.,.,.
COc1ccccc1Nc1nc(Nc2ccc(Cl)c(Cl)c2)nc(N2CCOCC2)n1,-6,.,.,.,.,.,.
O=C(NCCc1c[nH]c2ccccc12)NC1CC(=O)N(c2ccc3c(c2)OCCO3)C1 (stereo not given),0,.,.,.,.,.,.
Cc1n[nH]c(C)c1S(=O)(=O)Nc1ccc(CC(=O)NCC(F)(F)F)cc1,-16,.,.,.,.,.,.
CC(=O)Nc1ccc(NC(=O)CSc2nccn2Cc2ccc(Cl)cc2)cc1,1,9,-2,-23,3,.,.
N#Cc1c(SCC(=O)Nc2nncs2)sc2c(O)cc(=O)[nH]c12,-4,0,-12,12,27*,1,-4
N#C/C(=C(/O)COC(=O)CSc1ccc(Cl)cc1)c1nc2ccccc2[nH]1,2,3,-1,-13,27*,36*,63*
Brc1ccc(-c2nnc3sc(CNCc4ccc5c(c4)OCO5)cn23)cc1,-6,-3,5,-6,-9,.,.
COc1ccc(CNC(=O)NC2CC(=O)N(C3CC3)C2)cc1 (stereo not given),4,.,.,.,.,.,.
Cc1ccc(C(=O)Nc2ncc(Cc3ccccc3)s2)o1,11,6,-7,-19,27*,26*,3
CCOC(=O)c1c(NC(=O)c2cccc(Br)c2)sc2c1CCCCC2,-8,.,.,.,.,.,.
CCOC(=O)c1c(/N=C/N(C)C)sc(/C=N/Nc2ccccc2)c1-c1ccc(Cl)cc1,.,0,1,-14,26*,33*,-5
